Measurements published in publication PMC7862700, “An all-to-all approach to the identification of sequence-specific readers for epigenetic DNA modifications on cytosine”.

Legend:
Test in all cases: DAPPL (digital affinity profiling via proximity ligation, sequencing); 10 mM Tris-HCl pH 7.5, 50 mM NaCl, 1 mM DTT, 4% glycerol, room temperature, 30 min; GST-TFs on glutathione beads, 16-mer random dsDNA library, 0.1% formaldehyde crosslink after washing; high values mean tight binding
Conditions in all cases: protein: recombinant; tags: N-terminal GST; dsDNA, one strand shown
[1] = target: ELF4 (Homo sapiens, UniProt Q99607 1-663)
Procedure, shortened: (§1)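 In yeast, human transcription factors were expressed with a GST fusion, then pulled down on glutathione beads and given DNA barcodes. Pooled with a tag-only sample, they were exposed to 200 nmole of a 16-mer random double-stranded DNA library (Tris/NaCl/DTT/glycerol buffer, room temperature, 30 min), washed, crosslinked with 0.1% formaldehyde, proximity-ligated using BsaI/T4 ligase for 1 h at 37 °C, PCR-amplified and read on an Illumina NextSeq500. Each hexamer's frequency of reads for a factor, divided by the matching frequency for the tag-only sample, gives the binding signal.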

[2] = target: T1, ETV2 (Homo sapiens, UniProt O00321 1-342)
T1 sequence: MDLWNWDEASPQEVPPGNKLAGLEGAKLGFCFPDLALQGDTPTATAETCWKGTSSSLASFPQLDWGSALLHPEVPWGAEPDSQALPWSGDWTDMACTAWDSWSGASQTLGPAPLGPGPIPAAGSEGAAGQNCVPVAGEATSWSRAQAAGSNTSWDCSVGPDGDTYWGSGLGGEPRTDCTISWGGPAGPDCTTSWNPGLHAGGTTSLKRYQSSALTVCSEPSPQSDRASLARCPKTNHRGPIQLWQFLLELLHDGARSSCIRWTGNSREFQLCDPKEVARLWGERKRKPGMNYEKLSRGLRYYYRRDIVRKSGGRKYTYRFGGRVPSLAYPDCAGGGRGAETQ
Procedure, shortened: as §1

[3] = target: T2, ELF3 (Homo sapiens, UniProt P78545 1-371)
T2 sequence: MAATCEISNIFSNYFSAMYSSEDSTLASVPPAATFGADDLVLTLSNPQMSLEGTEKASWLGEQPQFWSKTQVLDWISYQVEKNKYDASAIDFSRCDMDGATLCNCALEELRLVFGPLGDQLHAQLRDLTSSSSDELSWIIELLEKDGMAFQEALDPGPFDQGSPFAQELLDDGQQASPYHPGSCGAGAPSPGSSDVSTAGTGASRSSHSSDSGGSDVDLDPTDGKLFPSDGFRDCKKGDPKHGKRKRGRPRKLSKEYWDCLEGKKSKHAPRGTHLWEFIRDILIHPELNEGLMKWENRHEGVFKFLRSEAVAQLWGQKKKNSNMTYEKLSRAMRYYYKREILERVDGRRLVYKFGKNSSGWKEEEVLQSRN
Procedure, shortened: as §1

[4] = target: T3, ERF (Homo sapiens, UniProt P50548 1-548)
T3 sequence: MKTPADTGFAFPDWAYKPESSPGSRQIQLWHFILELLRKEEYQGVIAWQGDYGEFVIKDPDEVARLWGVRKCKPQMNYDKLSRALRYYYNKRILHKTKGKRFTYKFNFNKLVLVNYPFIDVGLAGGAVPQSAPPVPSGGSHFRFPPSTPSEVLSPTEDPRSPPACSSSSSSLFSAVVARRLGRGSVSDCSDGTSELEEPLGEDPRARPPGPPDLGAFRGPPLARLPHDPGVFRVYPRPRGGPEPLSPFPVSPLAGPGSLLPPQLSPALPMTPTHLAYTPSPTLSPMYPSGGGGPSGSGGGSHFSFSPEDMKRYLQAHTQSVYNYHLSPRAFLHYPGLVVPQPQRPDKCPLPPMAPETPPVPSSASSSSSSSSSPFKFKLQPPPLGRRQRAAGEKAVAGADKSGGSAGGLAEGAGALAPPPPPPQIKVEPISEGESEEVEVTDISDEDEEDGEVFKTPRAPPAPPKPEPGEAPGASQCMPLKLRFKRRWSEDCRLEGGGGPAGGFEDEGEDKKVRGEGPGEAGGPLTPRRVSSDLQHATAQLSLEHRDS
Procedure, shortened: as §1

[5] = target: T4, ETV3L (Homo sapiens, UniProt Q6ZN32 1-361)
T4 sequence: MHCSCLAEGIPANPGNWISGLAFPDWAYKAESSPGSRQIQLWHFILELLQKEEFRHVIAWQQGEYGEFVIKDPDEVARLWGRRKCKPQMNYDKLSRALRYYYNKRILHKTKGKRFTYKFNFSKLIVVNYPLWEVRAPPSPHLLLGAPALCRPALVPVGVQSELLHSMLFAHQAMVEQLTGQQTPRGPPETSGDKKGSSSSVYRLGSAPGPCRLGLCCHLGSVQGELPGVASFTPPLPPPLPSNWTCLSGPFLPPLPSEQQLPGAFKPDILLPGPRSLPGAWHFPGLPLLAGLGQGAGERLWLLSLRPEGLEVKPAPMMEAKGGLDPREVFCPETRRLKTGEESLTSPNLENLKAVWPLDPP
Procedure, shortened: as §1

[6] = target: T5, ETS2 (Homo sapiens, UniProt P15036 1-469)
T5 sequence: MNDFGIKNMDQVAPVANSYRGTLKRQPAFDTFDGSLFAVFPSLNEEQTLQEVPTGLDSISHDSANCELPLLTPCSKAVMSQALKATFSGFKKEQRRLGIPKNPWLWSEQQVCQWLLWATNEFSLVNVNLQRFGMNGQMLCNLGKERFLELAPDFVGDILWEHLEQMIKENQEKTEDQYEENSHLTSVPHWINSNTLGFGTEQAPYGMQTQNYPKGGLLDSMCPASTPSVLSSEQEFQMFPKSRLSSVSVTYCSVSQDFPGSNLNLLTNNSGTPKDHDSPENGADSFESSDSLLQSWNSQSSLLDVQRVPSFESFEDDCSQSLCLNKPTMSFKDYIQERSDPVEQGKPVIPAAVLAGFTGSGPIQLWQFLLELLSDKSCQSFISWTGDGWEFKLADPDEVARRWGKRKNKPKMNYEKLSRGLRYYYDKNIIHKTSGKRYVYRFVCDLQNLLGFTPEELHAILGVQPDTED
Procedure, shortened: as §1

[7] = target: T6, SPDEF (Homo sapiens, UniProt O95238 1-335)
T6 sequence: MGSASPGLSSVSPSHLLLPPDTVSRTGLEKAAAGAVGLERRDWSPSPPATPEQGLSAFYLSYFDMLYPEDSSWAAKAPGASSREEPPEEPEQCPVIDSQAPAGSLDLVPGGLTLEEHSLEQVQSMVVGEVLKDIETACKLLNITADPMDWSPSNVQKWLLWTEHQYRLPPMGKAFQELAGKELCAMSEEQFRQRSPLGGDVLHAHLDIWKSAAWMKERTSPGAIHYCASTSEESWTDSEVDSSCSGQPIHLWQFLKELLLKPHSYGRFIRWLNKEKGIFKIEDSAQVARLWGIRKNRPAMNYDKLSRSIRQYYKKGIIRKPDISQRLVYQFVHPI
Procedure, shortened: as §1

[8] = target: T7, ETV7 (Homo sapiens, UniProt Q9Y603 1-341)
T7 sequence: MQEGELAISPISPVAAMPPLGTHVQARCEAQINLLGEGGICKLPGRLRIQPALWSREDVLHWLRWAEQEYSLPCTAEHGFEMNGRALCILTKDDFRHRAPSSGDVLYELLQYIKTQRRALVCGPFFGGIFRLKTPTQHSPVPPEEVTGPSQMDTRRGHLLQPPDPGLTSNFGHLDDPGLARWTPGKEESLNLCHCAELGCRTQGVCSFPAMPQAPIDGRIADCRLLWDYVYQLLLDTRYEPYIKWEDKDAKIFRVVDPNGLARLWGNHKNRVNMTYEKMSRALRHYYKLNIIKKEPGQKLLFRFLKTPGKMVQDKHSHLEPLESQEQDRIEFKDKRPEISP
Procedure, shortened: as §1

[9] = target: T8, ELF5 (Homo sapiens, UniProt Q9UKW6-2 1-255)
T8 sequence: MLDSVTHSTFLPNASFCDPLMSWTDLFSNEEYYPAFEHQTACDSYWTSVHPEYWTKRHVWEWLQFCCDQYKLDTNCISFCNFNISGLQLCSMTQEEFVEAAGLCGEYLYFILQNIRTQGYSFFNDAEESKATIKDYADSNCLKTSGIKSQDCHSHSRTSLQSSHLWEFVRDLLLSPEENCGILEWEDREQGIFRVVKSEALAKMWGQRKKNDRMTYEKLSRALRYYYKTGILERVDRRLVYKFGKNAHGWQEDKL
Procedure, shortened: as §1

[10] = target: ETV6 (Homo sapiens, UniProt P41212 1-452)
Procedure, shortened: as §1

Chain of ELF4 (Q99607 whole entry, the tested form may be a part): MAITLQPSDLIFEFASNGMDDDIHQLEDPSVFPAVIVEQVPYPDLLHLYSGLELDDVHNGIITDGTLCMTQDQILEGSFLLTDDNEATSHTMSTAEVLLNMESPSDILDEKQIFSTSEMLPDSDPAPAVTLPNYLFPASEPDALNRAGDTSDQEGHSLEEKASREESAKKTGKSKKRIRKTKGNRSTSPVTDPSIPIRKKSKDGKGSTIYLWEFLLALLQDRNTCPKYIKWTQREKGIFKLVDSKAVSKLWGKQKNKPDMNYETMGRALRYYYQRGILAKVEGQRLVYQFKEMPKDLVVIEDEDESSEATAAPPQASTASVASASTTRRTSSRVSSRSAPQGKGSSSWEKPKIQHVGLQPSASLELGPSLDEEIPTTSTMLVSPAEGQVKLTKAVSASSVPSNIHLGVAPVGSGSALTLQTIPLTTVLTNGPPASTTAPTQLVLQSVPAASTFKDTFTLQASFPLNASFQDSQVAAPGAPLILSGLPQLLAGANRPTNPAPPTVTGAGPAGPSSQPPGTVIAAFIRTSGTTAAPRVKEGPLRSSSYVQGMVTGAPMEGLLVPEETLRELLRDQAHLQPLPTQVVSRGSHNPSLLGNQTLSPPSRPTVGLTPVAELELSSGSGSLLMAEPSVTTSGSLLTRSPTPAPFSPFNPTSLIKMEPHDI
Chain of ETV6 (P41212 whole entry): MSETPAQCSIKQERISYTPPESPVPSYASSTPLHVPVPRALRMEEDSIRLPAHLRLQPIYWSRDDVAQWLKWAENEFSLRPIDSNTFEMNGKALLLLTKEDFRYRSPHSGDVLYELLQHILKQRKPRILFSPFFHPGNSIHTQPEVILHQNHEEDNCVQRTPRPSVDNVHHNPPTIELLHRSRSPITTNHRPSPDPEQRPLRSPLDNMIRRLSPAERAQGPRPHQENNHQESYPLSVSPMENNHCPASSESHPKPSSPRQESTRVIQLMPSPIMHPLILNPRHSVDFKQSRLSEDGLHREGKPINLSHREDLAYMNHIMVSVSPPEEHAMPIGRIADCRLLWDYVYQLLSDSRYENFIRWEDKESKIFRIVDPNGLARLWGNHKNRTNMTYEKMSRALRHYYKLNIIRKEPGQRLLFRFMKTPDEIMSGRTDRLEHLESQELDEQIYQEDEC

In the case of GAATGC, the binding signal [1] is reported as 1.05 fold enrichment (6-mer frequency, TF over GST control), the binding signal [2] is reported as 1.04 fold enrichment (6-mer frequency, TF over GST control) and the binding signal [3] is reported as 1.06 fold enrichment (6-mer frequency, TF over GST control). The binding signal [4] was 1.04 fold enrichment (6-mer frequency, TF over GST control), the binding signal [5] was 1.01 fold enrichment (6-mer frequency, TF over GST control) and the binding signal [6] was 1.05 fold enrichment (6-mer frequency, TF over GST control). For the same sequence, the binding signal [7] was 1.04 fold enrichment (6-mer frequency, TF over GST control), the binding signal [8] was 1.03 fold enrichment (6-mer frequency, TF over GST control) and the binding signal [9] was 1.07 fold enrichment (6-mer frequency, TF over GST control). The binding signal [10] was 1.01 fold enrichment (6-mer frequency, TF over GST control).
